For 22 compounds, Potency results are on record in PubChem BioAssay AID1724 (National Center for Advancing Translational Sciences (NCATS), 2009).

Inconclusive results are not listed. Where a call stands in place of a potency, no number is given. Active and inactive are the calls of the source. Calls come from the whole dose curve; as a rule, active = well fitted inhibition curve with a large enough effect; inconclusive = small, poorly fitted or top-dose-only effect, or effect the other way; inactive = no such curve, though single readings can be large or run the other way.

The nature of this assay: Confirmation Concentration-Response Assay for Inhibitors of the ERK Signaling Pathway using a Homogeneous Screening Assay. The conditions noted are these: HEK293 cells, hormone-stimulated phospho-ERK AlphaScreen; series mostly up to 40.9 µM. The text has this:
qHTS Assay for Inhibitors of the ERK Signaling Pathway using a Homogeneous Screening Assay
NIH Chemical Genomics Center [NCGC]
NIH Molecular Libraries Screening Centers Network [MLSCN]
Assay Submitter (PI): Dr. Wei Zheng, NCGC/NIH
The Ras/extracellular-signal-regulated kinase (ERK) mitogen activated protein (MAP) kinase signaling pathway (ERK1/2 cascade) plays is a key role in transmitting signals from the cell surface to the nucleus (Nishida and Gotoh 1993; Chang and Karin, 2001). The cascade is initiated by the small G-protein Ras, which recruits Raf […], where activation occurs. Alternatively, this pathway can be activated by elevating intracellular cAMP.
Activation of the ERK pathway is essential in increased cell division and cell survival. Sustained and constitutive activation of the ERK pathway, however, has been linked to uncontrolled cell proliferation, increased cell survival, and tumor progression. Thus, the ERK has been as an attractive target for cancer chemotherapy in the past few years (Sebolt-Leopold and Herrera, 2004). Given its physiological and pathological importance, assessment of ERK phosphorylation has been broadly performed in both basic research and drug discovery. Most assays for the measurement of ERK phosphorylation use the antibody-based detection methods, such as western blot and ELISA. These assays require multiple reagent additions with cell wash steps and are not suitable for high-throughput screening.
The current cell-based ERK phosphorylation assay was performed using AlphaScreen platform. AlphaScreen is a two bead-based proximity-dependent chemical energy transfer luminescent assay platform. The assay reagents (ERK SureFire(TM) kit) were supplied from TGR BioSciences (Australia). In the presence of specific antibodies, phosphorylated ERK will bring "donor" and "acceptor" beads to a proximity range (<200 nm), and subsequently lead a chemical luminescent reaction upon exciting donor beads with 680 nm laser. To exclude the assay-related false positives, we used a biotinylated rabbit IgG to perform counter-screen. The biotinylated antibody mimics the phosphorylated ERK1/2 for bringing streptavidin coated beads and protein-A coated beads to a proximity range for the AlphaScreen detection.
NCGC Assay Protocol Summary:
HEK293 cells stably expressing type-1 vasopressin receptor (V1b) were maintained in DMEM medium (Invitrogen, Carlsbad, CA) at 37C under a humidified atmosphere containing 5% CO2 and 95% air. The medium contained 10% FBS, 2 mM L-glutamine, non-essential amino acid, pyruvate and 50 U/ml penicillin and 50 ug/ml streptomycin (Invitrogen). The aliquots of frozen cells were stored at -135C and used for the compound screening. All compounds were screened as titrations from 0.6 nM to 46 uM final concentration. Vasopressin was used to stimulate the ERK phosphorylation pathway. The ERK phosphorylation in cells was determined using an AlphaScreen assay kit provided by PerkinElmer. Data were normalized to the controls for basal activity (DMSO only) and 100% activation (25 nM vasopressin). AC50 values were determined from concentration-response data modeled with the standard Hill equation.
(1) Seed 4 ul/well of resuspended frozen HEK293 cells containing 2000 cells in white 1536-well plates for overnight with 1% FBS at 37C under a humidified atmosphere containing 5% CO2 and 95% air.
(2) Add 23 nL compounds in DMSO solution. The final titration was 0.6 nM to 46 uM.
(3) Incubate at 37C for 30 min.
(4) Dispense 0.5uL vasopressin (25 nM in final)
(5) Incubate at 37C for 5 min.
(6) Dispense 0.5uL of 1:2 diluted 5x lysis buffer.
(7) Incubate at 37C for 10 min.
(8) Dispense 1.5uL of mixture of activation buffer and reaction buffer with AlphaScreen beads (streptavidin donor beads and protein-A acceptor beads, 10 ng/well for each).
(9) Incubate at room temperature for 5 hr.
(10) Detect the assay plate in an EnVision plate reader (PerkinElmer) using the AlphaScreen detection mode.
[…]
Turning to `COc1ccc(N=C2C(=Nc3ccc(OC)cc3)N(c3ccc(N(C)C)cc3)C(=S)N2c2ccc(OC)cc2)cc1`, the Potency is 5.62 µM (active).
Turning to `CN(C)c1ccc(-c2ccc3ncnc(NCc4ccccc4)c3c2)cc1`, the Potency was 15.8 µM (active).
Take `Cc1sc2ncnc(Sc3nnnn3-c3ccc(Cl)cc3)c2c1C`: the Potency entry is “inactive”.
In the case of `C=C[C@]1(C)CC(=O)[C@@]2(O)[C@@]3(C)C(O)CCC(C)(C)C3C(O)C(OC(C)=O)[C@@]2(C)O1` (some centres not stated) it was “inactive”; in that of `CNc1cccc2c1C(=O)c1ccccc1C2=O`, 14.1 µM (active); in that of `O=S(=O)(c1ccccc1)N1CCN(c2cc(-c3ccccc3)nc3ncnn23)CC1`, 31.6 µM (active).
Take `Cc1ccc(Nc2ncnc3sc(C)c(C)c23)cc1`: the Potency entry is “inactive”.
In the case of `CCOc1ccc(/C(O)=C2/C(=O)C(=O)N(c3ncccn3)C2c2ccccc2)cc1` (configuration not stated), the Potency result is “inactive”.
`c1ccc(Oc2nc(NCc3ccco3)nc(NCc3ccco3)n2)cc1`: the Potency entry is “inactive”.
On to `CCCN(CCC)S(=O)(=O)c1cccc(C(=O)Nc2ccc3c(c2)OCO3)c1`, for which the Potency entry is “inactive”.
On to `COc1cc2ncnc(Nc3cccc(Cl)c3)c2cc1OC`, for which the Potency result was “inactive”.
Consider `Cc1ccc(NNc2c(C)nc3ccccc3nc2=O)cc1`, for which the Potency entry is “inactive”.
As for `CN(C)CCCn1cc(C2=C(c3c[nH]c4ccccc34)C(=O)NC2=O)c2ccccc21`, the Potency is 1.26 µM (active).
With `CC(=O)N1CCC(=NNc2nc3ccccc3s2)CC1`, the Potency result is “inactive”.
As to `CCOC(=O)c1ccc(NC(=O)c2ccc(C)c(S(=O)(=O)N3CCOCC3)c2)cc1`, the Potency was 8.91 µM (active).
The figure for `O=C(Nc1ccc(N2CCN(C(=O)c3ccco3)CC2)c(Cl)c1)c1cc2ccccc2o1` is 7.94 µM (active); for `COc1ccc(C(=O)c2ccc(Cl)c([N+](=O)[O-])c2)cc1` it is 12.6 µM (active); for `COc1cc(C(=O)Nc2nc(-c3cccs3)cs2)cc(OC)c1OC` it is 12.6 µM (active).
For the compound `CN(C)c1cc2c(Nc3ccc4c(cnn4Cc4ccccc4)c3)ncnc2cn1`, the Potency result is “inactive”.
For the compound `COc1ccc(CC(=O)Nc2cccc(-c3nnc(-c4cccc(C)c4)o3)c2)cc1OC`, the Potency is 4.47 µM (active).
On to `O=C(Nc1ccc(-c2cn3ccsc3n2)cc1)c1ccc(F)c(S(=O)(=O)N2CCOCC2)c1`, for which the Potency was 12.6 µM (active).
As to `Cc1cc(-c2ccccc2)n(-c2cc(N/N=C/c3ccccc3O)ncn2)n1`, the Potency result is “inactive”.
